# PubChem BioAssay (EPA / NIEHS)
# Inconclusive results are not listed. The source made the active and inactive calls. The calls were made as follows: active = hit-call score of the fitted dose curve at least 0.9, where 1 is the maximum; inconclusive = response in the unintended direction; inactive = score below 0.9.
# How the values were obtained:
# [1] = ATG_XTT_Cytotoxicity: Cytotoxicity Assessment in the Attagene TRANS-FACTORIAL HepG2 Assay (AID 2283584);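 as to AC50: cells exposed to compound for 24 h before reading; active means loss of viability signal versus DMSO baseline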
# Summary of the method: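 HepG2 human liver cells, transiently transfected with multiple GAL4-UAS reporter units, were dosed and read at 24 h by XTT as cell number. Loss of signal was fitted relative to DMSO negative control baseline.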
# [2] = TOX21_p53_BLA_p2_viability: Viability Assessment in the Tox21 HCT-116 p53 Agonism Beta-lactamase Assay, Phase 2 (AID 2283591);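 also: compound exposure lasted 16 h at 37 °C; actives lower the ATP signal meaning cytotoxicity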
# Summary of the method: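 HCT116 p53-bla cells, 4000/well, dosed after 5 h plating (217-fold dilution of DMSO stocks) and incubated 16 h at 37C. Viability taken as cellular ATP by CellTiter-Glo luminescence after 30 min RT; signal loss marks cytotoxicity.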
# [3] = target: Cellular tumor antigen p53 (Homo sapiens) (UniProt P04637); assay: TOX21_p53_BLA_p2_ratio: Tox21 HCT-116 p53 Agonism Beta-lactamase Assay, Ratio, Phase 2 (AID 2283592)
# Summary of the method: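 Ratio endpoint: beta-lactamase cleavage of CCF4-AM, blue (460 nm) over green (530 nm). HCT116 reporter line; 16 h treatment, 37C; substrate 2 h RT.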
# [4] = TOX21_p53_BLA_p3_viability: Viability Assessment in the Tox21 HCT-116 p53 Agonism Beta-lactamase Assay, Phase 3 (AID 2283593);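 also: cells exposed to compound for 16 h before reading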
# Summary of the method: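 HCT116 cells, 4000/well, dosed 5 h after plating by pin transfer (217-fold dilution from DMSO stock) and incubated 16 h at 37C, 5% CO2. Viability read as ATP luminescence with CellTiter-Glo after 30 min at room temperature.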
# [5] = target: Cellular tumor antigen p53 (Homo sapiens) (UniProt P04637); assay: TOX21_p53_BLA_p5_ratio: Tox21 HCT-116 p53 Agonism Beta-lactamase Assay, Ratio, Phase 5 (AID 2283599)
# Summary of the method: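 HCT-116 p53-bla cells (4000/well) plated 5 h, dosed with compound (217-fold DMSO dilution) for 16 h at 37 C; CCF4-AM substrate 2 h at room temperature. Activity is the 460/530 nm emission ratio (405 nm excitation), fitted in gain-of-signal direction versus DMSO.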
# [6] = target: Cellular tumor antigen p53 (Homo sapiens) (UniProt P04637); assay: TOX21_p53_BLA_p4_ratio: Tox21 HCT-116 p53 Agonism Beta-lactamase Assay, Ratio, Phase 4 (AID 2283601)
# Summary of the method: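 HCT-116 p53 beta-lactamase reporter cells (4000/well) preincubated 5 h, then compound (217-fold dilution of DMSO stock) for 16 h at 37C. CCF4-AM substrate added 2 h at room temperature; 460/530 nm emission ratio fitted upward versus DMSO.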
# [7] = target: Cellular tumor antigen p53 (Homo sapiens) (UniProt P04637); assay: TOX21_p53_BLA_p3_ratio: Tox21 HCT-116 p53 Agonism Beta-lactamase Assay, Ratio, Phase 3 (AID 2283596)
# Summary of the method: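 Cells were seeded at 4000/well, rested 5 h at 37C, then dosed with DMSO compound solutions (217-fold dilution) for 16 h. CCF4-AM substrate was loaded for 2 h at room temperature, and the 460/530 nm emission ratio was fitted for gain of signal versus DMSO.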
# [8] = TOX21_p53_BLA_p4_viability: Viability Assessment in the Tox21 HCT-116 p53 Agonism Beta-lactamase Assay, Phase 4 (AID 2283597);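 also: hits lower the luminescence signal meaning cytotoxicity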
# Summary of the method: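 Cytotoxicity was inferred from loss of CellTiter-Glo luminescence. HCT116 cells had been dosed with compounds after 5 h plating, incubated 16 h at 37C and 5% CO2, and exposed to the CCF4-AM substrate for 2 h.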
# [9] = TOX21_p53_BLA_p5_viability: Viability Assessment in the Tox21 HCT-116 p53 Agonism Beta-lactamase Assay, Phase 5 (AID 2283600)
# Summary of the method: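 Luciferase-coupled ATP quantitation of cells treated for 16 h (37C, 5% CO2) with test chemicals delivered in DMSO via a 217-fold dilution; 4000 cells/well; reagent incubated 30 min at room temperature before luminescence reading.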
# Cellular tumor antigen p53 (Homo sapiens), sequence (P04637 whole entry, looked up): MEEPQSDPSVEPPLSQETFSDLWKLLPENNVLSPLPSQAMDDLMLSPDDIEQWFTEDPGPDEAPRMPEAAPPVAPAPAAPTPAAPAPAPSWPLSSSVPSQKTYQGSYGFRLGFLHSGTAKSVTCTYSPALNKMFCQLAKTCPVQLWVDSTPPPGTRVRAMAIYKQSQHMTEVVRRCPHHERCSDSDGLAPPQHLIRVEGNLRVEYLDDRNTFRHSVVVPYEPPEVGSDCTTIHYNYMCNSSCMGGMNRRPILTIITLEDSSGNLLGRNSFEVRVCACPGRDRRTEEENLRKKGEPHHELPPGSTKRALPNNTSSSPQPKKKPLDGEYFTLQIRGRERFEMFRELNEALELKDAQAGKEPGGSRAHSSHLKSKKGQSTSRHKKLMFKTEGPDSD
smiles,measurement,setting,value
CC1(C)[C@H](C(=O)O[C@H](C#N)c2cccc(Oc3ccccc3)c2)[C@@H]1/C=C(\Cl)C(F)(F)F,outcome,[1],inactive
same,outcome,[2],inactive
same,outcome,[3],inactive
same,outcome,[4],inactive
same,outcome,[5],inactive
same,outcome,[6],inactive
C=CCCl,outcome,[1],inactive
same,outcome,[3],inactive
same,outcome,[4],inactive
same,outcome,[7],inactive
same,outcome,[5],inactive
O=C(CCl)NCO,outcome,[1],inactive
same,outcome,[2],inactive
same,outcome,[3],inactive
same,outcome,[8],inactive
same,outcome,[5],inactive
same,outcome,[6],inactive
CCN(N=O)C(N)=O,outcome,[1],inactive
same,outcome,[2],inactive
same,outcome,[3],inactive
same,outcome,[7],inactive
same,outcome,[8],inactive
same,outcome,[9],inactive
Clc1ccc(C(Cl)(Cl)Cl)cn1,outcome,[1],inactive
same,outcome,[2],inactive
same,outcome,[4],inactive
same,outcome,[8],inactive
same,outcome,[5],inactive
same,outcome,[9],inactive
O=C(O)COc1ccc(Cl)cc1,outcome,[1],inactive
same,outcome,[2],inactive
same,outcome,[4],inactive
same,outcome,[7],inactive
same,outcome,[8],inactive
same,outcome,[5],inactive
Cc1cc(Cl)ccc1O,outcome,[1],inactive
same,outcome,[2],inactive
same,outcome,[3],inactive
same,outcome,[7],inactive
same,outcome,[8],inactive
same,outcome,[5],inactive
same,outcome,[6],inactive
Cc1c([N+](=O)[O-])c(C)c([N+](=O)[O-])c(C(C)(C)C)c1[N+](=O)[O-],outcome,[1],inactive
same,outcome,[2],inactive
same,AC50,[8],42.5 µM (active)
same,outcome,[5],inactive
same,outcome,[9],inactive
same,outcome,[6],inactive
CN(C)[C@@H]1C(=O)C(C(N)=O)=C(O)[C@@]2(O)C(=O)C3=C(O)c4c(O)ccc(Cl)c4[C@@](C)(O)[C@H]3C[C@@H]12,outcome,[1],inactive
same,outcome,[2],inactive
same,outcome,[8],inactive
same,outcome,[5],inactive
same,outcome,[9],inactive
CCN(CCO)CCO,outcome,[1],inactive
same,outcome,[2],inactive
same,outcome,[9],inactive
O=NN1CCOCC1,outcome,[1],inactive
same,outcome,[3],inactive
same,outcome,[4],inactive
same,outcome,[7],inactive
same,outcome,[8],inactive
same,outcome,[5],inactive
same,outcome,[6],inactive
C=CCc1ccccc1O,outcome,[1],inactive
same,outcome,[3],inactive
same,outcome,[4],inactive
same,outcome,[7],inactive
same,outcome,[5],inactive
O=S1(=O)OC(c2cc(Br)c(O)c(Br)c2)(c2cc(Br)c(O)c(Br)c2)c2ccccc21,outcome,[1],inactive
same,outcome,[2],inactive
same,AC50,[4],8.86 µM (active)
same,AC50,[8],52.4 µM (active)
same,outcome,[5],inactive
same,outcome,[9],inactive
same,outcome,[6],inactive
CCCCN(CCCCO)N=O,outcome,[1],inactive
same,outcome,[2],inactive
same,outcome,[4],inactive
same,outcome,[8],inactive
same,outcome,[9],inactive
O=C1c2ccccc2C(=O)C1C(=O)C(c1ccccc1)c1ccc(Cl)cc1 (stereo not drawn),outcome,[1],inactive
same,AC50,[2],29.4 µM (active)
same,AC50,[4],15.9 µM (active)
same,outcome,[7],inactive
same,AC50,[8],37.3 µM (active)
same,outcome,[5],inactive
same,outcome,[9],inactive
same,outcome,[6],inactive
CCNc1nc(NCC)nc(SC)n1,outcome,[1],inactive
same,outcome,[3],inactive
same,outcome,[4],inactive
same,outcome,[7],inactive
same,outcome,[8],inactive
same,outcome,[5],inactive
same,outcome,[9],inactive
C=CC(=O)NC(C)(C)CC(C)=O,outcome,[1],inactive
same,outcome,[2],inactive
same,outcome,[7],inactive
same,outcome,[8],inactive
same,outcome,[9],inactive
C=C(C)[C@@H]1CC=C(C=O)CC1,outcome,[1],inactive
same,outcome,[3],inactive
same,outcome,[4],inactive
same,outcome,[7],inactive
same,outcome,[5],inactive
Nc1nc(=S)[nH][nH]1,outcome,[1],inactive
same,outcome,[2],inactive
same,outcome,[3],inactive
same,outcome,[5],inactive
same,outcome,[9],inactive
N#CCC#N,outcome,[1],inactive
same,outcome,[2],inactive
same,outcome,[3],inactive
same,outcome,[7],inactive
same,outcome,[5],inactive
same,outcome,[9],inactive
CC(=Cc1ccccc1)[N+](=O)[O-],AC50,[1],23.6 µM (active)
same,outcome,[2],inactive
same,outcome,[4],inactive
same,outcome,[5],inactive
same,outcome,[9],inactive
same,outcome,[6],inactive
COc1ccc(N)cc1,outcome,[1],inactive
same,outcome,[2],inactive
same,outcome,[8],inactive
same,outcome,[5],inactive
same,outcome,[9],inactive
C#C[C@]1(O)CC[C@H]2[C@@H]3CCC4=CC(=O)CC[C@]4(C)[C@H]3CC[C@@]21C,outcome,[1],inactive
same,outcome,[3],inactive
same,outcome,[4],inactive
same,outcome,[7],inactive
same,outcome,[8],inactive
same,outcome,[5],inactive
same,outcome,[9],inactive
same,outcome,[6],inactive
Nc1cccnc1,outcome,[1],inactive
same,outcome,[3],inactive
same,outcome,[4],inactive
same,outcome,[7],inactive
same,outcome,[8],inactive
same,outcome,[5],inactive
same,outcome,[9],inactive
same,outcome,[6],inactive
Cl[C@H]1OCCO[C@@H]1Cl,outcome,[1],inactive
same,outcome,[3],inactive
same,outcome,[4],inactive
same,outcome,[7],inactive
same,outcome,[8],inactive
same,outcome,[5],inactive
Cc1cc(C(F)(C(F)(F)F)C(F)(F)F)ccc1NC(=O)c1cccc(I)c1C(=O)NC(C)(C)CS(C)(=O)=O,outcome,[1],inactive
same,outcome,[3],inactive
same,outcome,[4],inactive
same,outcome,[7],inactive
same,outcome,[8],inactive
same,outcome,[5],inactive
same,outcome,[9],inactive
same,AC50,[6],56.9 µM (active)
O=C(CBr)c1ccc(O)cc1,outcome,[1],inactive
same,outcome,[3],inactive
same,outcome,[4],inactive
same,outcome,[7],inactive
same,outcome,[8],inactive
same,outcome,[5],inactive
same,outcome,[9],inactive
same,outcome,[6],inactive
Cc1cc(Cl)ccc1OC(C)C(=O)O (stereo not drawn),outcome,[1],inactive
same,outcome,[2],inactive
same,outcome,[4],inactive
same,outcome,[8],inactive
same,outcome,[5],inactive
same,outcome,[9],inactive
same,outcome,[6],inactive
BrCCCCBr,outcome,[1],inactive
same,outcome,[2],inactive
same,outcome,[3],inactive
same,outcome,[8],inactive
N#Cc1ccncc1,outcome,[1],inactive
same,outcome,[2],inactive
same,outcome,[3],inactive
same,outcome,[7],inactive
same,outcome,[5],inactive
same,outcome,[9],inactive
same,outcome,[6],inactive
